Compound activity from PubChem BioAssay.
mHTT-CaM PPI inh = mHTT-calmodulin interaction abrogation | P42858 | AlphaScreen His-mHTT/GST-CaM binding, luminescence | inhibition, % at 15 µM | 190,000 tested, 3.6% active;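 also: 0% = both proteins with DMSO and 100% = one protein alone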
Pf apPOL inh = Pf-apPOL DNA polymerase inhibition; 210,000 tested, 0.25% active; Recombinant Pf-apPOL, molecular beacon fluorescence, 1.5 h; inhibition, % at 10 µM
* = called active by the depositor. This excerpt belongs to a sample that is enriched for hits. Rule as the data show it: active = inhibition above about 50%; inactive = the rest.

Results for COc1ccc(-c2cc(C(F)(F)F)n3ncc(C(=O)N4CCCC4)c3n2)cc1 ?
mHTT-CaM PPI inh: -6.0; Pf apPOL inh: -7.1

What do the screens show for `O=C(NCc1ccc(F)cc1)c1cc(-c2ccc(F)cc2)ns1`?
mHTT-CaM PPI inh: -27.9; Pf apPOL inh: -3.1

What do the screens show for `Cc1ccc(C2CC(c3ccco3)=Nc3ccccc3S2)cc1` (stereo unspecified)?
mHTT-CaM PPI inh: 64.0*; Pf apPOL inh: -0.4

Results for O=C(NCc1ccccn1)c1ccc2c(c1)NC(=O)C(N1CCCC1)S2 (stereo unspecified) ?
mHTT-CaM PPI inh: 58.0*; Pf apPOL inh: -10.9

How did CC(NC(=O)c1cc2c(=O)n3ccccc3nc2n(CCN2CCOCC2)c1=N)c1ccccc1 (stereo unspecified) do in these assays?
mHTT-CaM PPI inh: 9.0; Pf apPOL inh: -3.3

What do the screens show for `COC(=O)CCCN1C(=O)C(=Cc2ccc(C(=O)OC)cc2)SC1=S`?
mHTT-CaM PPI inh: 17.6; Pf apPOL inh: -3.4

What do the screens show for `COc1ccc(OC)c(-c2c(C)c3ccc(OC)cc3oc2=O)c1`?
mHTT-CaM PPI inh: -0.2; Pf apPOL inh: -21.2

How did N#CC1=C(SCC(N)=O)NC(=O)CC1c1cccc(Cl)c1Cl (stereo unspecified) do in these assays?
mHTT-CaM PPI inh: 13.0; Pf apPOL inh: -4.5

How did COc1cc(/C=C2/SC(=N)NC2=O)cc(Br)c1OCc1ccccc1 do in these assays?
mHTT-CaM PPI inh: 68.0*; Pf apPOL inh: -5.3

How did CCN(C(=O)Cn1nnc(-c2ccc3c(c2)OCO3)n1)c1ccccc1 do in these assays?
mHTT-CaM PPI inh: 0.0; Pf apPOL inh: -2.2

What do the screens show for `CC(C)CCN(C)C1CCN(S(=O)(=O)c2ccc3[nH]c(=O)oc3c2)CC1`?
mHTT-CaM PPI inh: 8.0; Pf apPOL inh: -16.2

What do the screens show for `COc1ccc(Nc2ccc(OC)cc2)cc1`?
mHTT-CaM PPI inh: 90.1*; Pf apPOL inh: -6.1

What do the screens show for `COCCCNC(=O)N1CCCCCC1c1ccc(Cl)cc1` (stereo unspecified)?
mHTT-CaM PPI inh: 4.0; Pf apPOL inh: 72.2*

Results for COCCn1c(-c2cccc([N+](=O)[O-])c2)nc2c(c(=O)c3ccccc3n2C)c1=O ?
mHTT-CaM PPI inh: -3.9; Pf apPOL inh: 1.1

Results for COc1cccc(C2Nc3ccccc3NC3=C2C(=O)CC(c2ccccc2)C3)c1OC (stereo unspecified) ?
mHTT-CaM PPI inh: 39.0; Pf apPOL inh: 8.4

What do the screens show for `COc1ccc(-c2noc(-c3ccc(NCc4ccc(F)cc4)nc3)n2)cc1`?
mHTT-CaM PPI inh: -1.1; Pf apPOL inh: 3.4

How did O=C(CC1CCN(C(=O)c2ccccc2Cl)CC1)NCCc1c[nH]c2ccccc12 do in these assays?
mHTT-CaM PPI inh: 70.8*; Pf apPOL inh: -4.8

Results for COc1ccc(C2C3=C(CC(C)(C)CC3=O)Nc3nc(SC)nn32)c(OC)c1 (stereo unspecified) ?
mHTT-CaM PPI inh: 1.0; Pf apPOL inh: -14.2

Results for O=C1OC(c2ccccc2)=N/C1=C/c1ccccc1C(F)(F)F ?
mHTT-CaM PPI inh: -1.0; Pf apPOL inh: 1.7

What do the screens show for `O=[N+]([O-])c1ccc(NCCCNS(=O)(=O)c2ccc(Cl)cc2)c(C(F)(F)F)c1`?
mHTT-CaM PPI inh: 53.0*; Pf apPOL inh: 6.8

What do the screens show for `CC1CCN(c2nccnc2Oc2ccc(C(=O)Nc3ccc4c(c3)OCCO4)cc2)CC1`?
mHTT-CaM PPI inh: 28.2; Pf apPOL inh: -0.6

How did COc1cc(O)c2c(c1)oc(=O)c1c3cc(O)c(O)cc3oc21 do in these assays?
Pf apPOL inh: 51.3*

How did CC(=O)c1ccc(NC(=O)c2cc3cc(Br)cc(Br)c3oc2=O)cc1 do in these assays?
mHTT-CaM PPI inh: 0.0; Pf apPOL inh: 1.9

Results for S=C(NCc1ccc2[nH]c3c(c2c1)CCCC3)NC1CCCCC1 ?
mHTT-CaM PPI inh: 39.8; Pf apPOL inh: -3.0

How did Clc1ccc(-c2cn3c(n2)CCC3)cc1Cl do in these assays?
mHTT-CaM PPI inh: 38.0; Pf apPOL inh: -2.7

How did COc1cc(-c2c(C#N)c(N)n3c(nc4ccccc43)c2C#N)ccc1OCC#N do in these assays?
mHTT-CaM PPI inh: 69.0*; Pf apPOL inh: -0.3

What do the screens show for `Cc1cccc(C2CC(C(=O)N3CCSCC3)CN(Cc3ccccc3)C2)c1` (stereo unspecified)?
mHTT-CaM PPI inh: 76.9*; Pf apPOL inh: 2.9

Results for Cc1nn2c(N)cc(-c3ccccc3)nc2c1-c1ccccc1 ?
mHTT-CaM PPI inh: 83.3*; Pf apPOL inh: 0.6

Results for CCOc1cc(C(=O)Nc2nnc(CC)s2)cc(OCC)c1OCC ?
mHTT-CaM PPI inh: -0.7; Pf apPOL inh: -10.0

How did Cc1nc(-c2cnccn2)nc2c1CCC(=O)N2Cc1ccccn1 do in these assays?
mHTT-CaM PPI inh: 98.9*; Pf apPOL inh: -21.6

Results for Cc1ccc(-c2csc(Nc3ccc(O)cc3)n2)cc1C ?
mHTT-CaM PPI inh: 86.3*; Pf apPOL inh: 2.5

How did COc1ccc(Oc2ccc(N)cc2)cc1 do in these assays?
mHTT-CaM PPI inh: 21.5; Pf apPOL inh: -5.4

How did COCCCNC(=O)c1cc2c(=O)n3ccccc3nc2n(Cc2ccco2)c1=N do in these assays?
mHTT-CaM PPI inh: 4.0; Pf apPOL inh: 5.7

How did Cc1ccc(C2=NN(C(=O)CN(C)C(=O)NC(C)C)C(c3ccccc3)C2)cc1C (stereo unspecified) do in these assays?
mHTT-CaM PPI inh: 51.5*; Pf apPOL inh: -0.2

Results for CCc1ccc(OCC(=O)NCc2ccccc2OC)cc1 ?
mHTT-CaM PPI inh: -15.4; Pf apPOL inh: -1.2

What do the screens show for `COC1(NC(=O)c2ccc(Br)cc2)C(C)=CC(=O)C=C1C`?
mHTT-CaM PPI inh: -4.0; Pf apPOL inh: -0.9

What do the screens show for `O=C1NC2=C(C(=O)c3ccccc32)C(c2ccccc2)N1` (stereo unspecified)?
mHTT-CaM PPI inh: 28.0; Pf apPOL inh: -63.6

How did COc1ccccc1N1CCN(CC(O)COc2ccc(C)c(C)c2)CC1 (stereo unspecified) do in these assays?
mHTT-CaM PPI inh: 38.4; Pf apPOL inh: -2.2

What do the screens show for `COc1cccc(N2C(=O)NC3CC2(C)Oc2ccccc23)c1` (stereo unspecified)?
mHTT-CaM PPI inh: 88.0*; Pf apPOL inh: -3.8

Results for O=C(Cc1cccc(F)c1)N1CCC2(C1)C(=O)Nc1ccccc12 (stereo unspecified) ?
mHTT-CaM PPI inh: 7.4; Pf apPOL inh: -1.5

Results for CC(C)c1cc(C2CCCN2Cc2cc(Cl)ccc2O)on1 (stereo unspecified) ?
mHTT-CaM PPI inh: -30.4; Pf apPOL inh: 4.1

What do the screens show for `Cc1ccc(N2C=C(C(=O)N3CCCCC3)S(=O)(=O)c3ccccc32)cc1Cl`?
mHTT-CaM PPI inh: -7.0; Pf apPOL inh: -1.9

How did Oc1ccccc1N=Cc1c(Cl)cccc1Cl do in these assays?
mHTT-CaM PPI inh: 12.0; Pf apPOL inh: -5.2

Results for CC1CCc2c(sc3ncnc(SCC(=O)NN=Cc4ccc5c(c4)OCO5)c23)C1 (stereo unspecified) ?
Pf apPOL inh: -7.4

Results for FC(F)(F)c1cc(N=NNc2cc(C(F)(F)F)cc(C(F)(F)F)c2)cc(C(F)(F)F)c1 ?
Pf apPOL inh: 3.7

How did COc1cc(S(=O)(=O)N2CCN(c3ccc(F)cc3)CC2)c(OC)cc1Br do in these assays?
mHTT-CaM PPI inh: 1.2; Pf apPOL inh: -6.2

Results for COc1ccc(NC(=O)c2c(C)sc3c(C)c(C)[nH]c23)cc1 ?
mHTT-CaM PPI inh: 54.2*; Pf apPOL inh: 26.3

How did CCOc1ccc(N2CC(C(=O)N3CCN(CC)CC3)CC2=O)cc1 (stereo unspecified) do in these assays?
mHTT-CaM PPI inh: -6.4; Pf apPOL inh: -5.5

Results for COc1ccc(Cl)cc1C(=O)Nc1ccc(-c2nc3ccccc3[nH]2)cc1 ?
mHTT-CaM PPI inh: 90.0*; Pf apPOL inh: 3.7
